The sample as a whole holds a higher share of hits than the screen did.
CHX counter: counter-screen for Shiga toxin inhibitors: cycloheximide protein synthesis inhibition; cell reporter, cycloheximide protein synthesis inhibition counterscreen; 300,000 compounds, 12% hits; max response, %; AID 2314; in the data active = max response mostly above about 13%, no sharp cut-off; inactive = mostly below about 14%; also: read at 38.3 µM for the half of the compounds with a filed dose; 0% is about no effect
LmPK inh: blocks Leishmania mexicana pyruvate kinase activity. AID 1721. purified LmPK, Kinase-Glo ATP luminescence, 1 h. Potency, µM (highest dose often 57.5 µM), for inactives: at the highest dose activity change, negative = inhibition, usual class: inhibitors. Q27686. 290,000 compounds, 0.37% hits; also: potency is read from the fitted curve at half-maximal effect; % is scaled to controls: 0 for no effect and ±100 for the full control effect
Target sequence (Q27686 whole entry, looked up): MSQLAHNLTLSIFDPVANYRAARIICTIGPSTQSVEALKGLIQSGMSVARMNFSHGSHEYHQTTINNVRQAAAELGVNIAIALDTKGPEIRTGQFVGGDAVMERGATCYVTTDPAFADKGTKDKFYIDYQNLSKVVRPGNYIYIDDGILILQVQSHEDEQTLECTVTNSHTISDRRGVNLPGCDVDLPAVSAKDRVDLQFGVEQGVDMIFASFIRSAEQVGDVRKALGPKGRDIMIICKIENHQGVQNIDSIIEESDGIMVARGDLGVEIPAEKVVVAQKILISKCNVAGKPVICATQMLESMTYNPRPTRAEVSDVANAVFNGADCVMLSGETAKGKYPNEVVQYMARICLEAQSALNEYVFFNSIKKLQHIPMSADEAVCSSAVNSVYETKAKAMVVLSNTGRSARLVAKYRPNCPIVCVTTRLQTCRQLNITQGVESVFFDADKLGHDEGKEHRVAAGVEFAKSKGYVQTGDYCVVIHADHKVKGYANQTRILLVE
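Purified LmPK (0.1 nM) with 0.5 mM PEP and 0.1 mM ADP in imidazole buffer pH 7.2 with MgCl2/KCl, 1 h at room temperature. ATP formed was read by luciferase luminescence and normalized to no-enzyme and uninhibited controls.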
Shiga inhibitor: Shiga toxin inhibition | Vero cells, Shiga toxin protein synthesis inhibition reporter | inhibition, % at 38.7 µM | 290,000 compounds, 9.2% hits; in the data active = inhibition mostly above about 28%, no sharp cut-off; inactive = mostly below about 43%; also: 0% is about no effect
Giardia FBPA inh: blocks Giardia fructose-bisphosphate aldolase activity; A8B2U2; Potency, µM (doses to about 59.6 µM), without a hit: top-dose activity, negative = inhibition, most hits filed as inhibitors; 290,000 compounds, 0.71% hits; AID 2451; purified Giardia FBPA; also: potency is read from the fitted curve at half-maximal effect; % is scaled to controls: 0 for no effect and ±100 for the full control effect; nearly all actives have a fitted effect of over 55% in size
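40 nM FBPA preincubated 10 min at RT with compound (up to 57.5 uM final), then substrate plus GAPDH/TPI/NAD/arsenate coupling and diaphorase/resazurin added. Fluorescence read after 20 min at RT, 525/598 nm.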
RE007 growth inh: less growth of the S. pombe RE007 Vpr strain. S. pombe RE007 Vpr strain, BacTiter-Glo ATP luminescence, 24 h. Potency, µM (doses to about 92.2 µM), for the others: at the top dose activity change, negative = less growth, usual class: inhibitors. 360,000 compounds, 0.21% hits. AID 651644; active = well fitted falling curve with a large enough effect; inconclusive = small, poorly fitted or top-dose-only effect; inactive = no such curve, though single readings can be large or run the other way; also: potency is read from the fitted curve at half-maximal effect; % is scaled to controls: 0 for no effect and ±100 for the full control effect; nearly all actives have a fitted effect of over 50% in size
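Fission yeast RE007 carrying one integrated HIV-1 vpr copy, seeded at OD 0.01 in PMG+AL medium with 23 nL pinned compound. Grown 24 h at 30 degrees; viability read by BacTiter-Glo luminescence after 5 min.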
TbPYK inhibitor: T. brucei pyruvate kinase inhibition; Q57TT1; TbPYK enzyme, Kinase-Glo Plus ATP luminescence, 45 min; Potency, µM (top dose mostly 76.8 µM), without a hit: at the highest dose activity, negative = inhibition, most hits filed as inhibitors; 410,000 compounds, 0.12% hits; AID 624173; also: potency is read from the fitted curve at half-maximal effect; % is scaled to controls: 0 for no effect and ±100 for the full control effect; nearly all actives have a fitted effect of over 50% in size
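Enzyme and substrate buffer are dispensed first and compound is pin-transferred. ADP at 130 uM final then starts the reaction, which runs 45 min at room temperature. Detection reagent is added for 10 min before luminescence is imaged.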
An asterisk follows results filed as active; ? = inconclusive; . = no result shown; [ ] = another dose, or the depositor's remark. Unless noted, calls follow the shape of the dose curve; as a rule, active = well fitted curve in the direction sought with a large enough effect; inconclusive = small, poorly fitted or top-dose-only effect, or another doubt; inactive = no such curve, though single readings can be large; an effect the other way counts as inactive or inconclusive.

SMILES | CHX counter | LmPK inh | Shiga inhibitor | Giardia FBPA inh | RE007 growth inh | TbPYK inhibitor
Cc1cc(C)c2c(N)c(C(=O)Nc3ccc(F)cc3)sc2n1 | 45* | 1% | 92* | -8% | 12% | -3%
CCOC(=O)C1CCN(C2CCN(C(=O)c3oc4c(F)cccc4c3C)CC2)CC1 | -1 | 0% | -2 | . | -11% | -13%
O=C(Nc1ccc(OC(F)(F)F)cc1)Nc1cccc([N+](=O)[O-])c1 | 18* | 6% | 58* | -14% | 3% | -3%
O=C(NC(=S)Nc1ccccc1Br)c1ccc2c(c1)OCO2 | 31* | 6% | 60* | . | 2% | 2%
O=C(Nc1ccc(N2CCOCC2)cc1)c1cnsn1 | 1 | ? | -13 | -21% | . | -8%
COCCNc1ncnc2c1[nH]c1ccccc12 | 6 | -3% | 9 | -1% | -12% | -2%
COc1cc2c(cc1OC)C(COc1ccc(F)cc1)N(C(=O)c1cccc(F)c1)CC2 (configuration not stated) | . | . | . | . | . | -11%
COc1cc(/C=C2\CCC(C3CCCC3)C2=O)ccc1OC(C)C (configuration not stated) | -3 | 1% | 5 | 0% | 9% | 3%
COc1ccc(-c2nsc3c(N4CCCCC4)ncnc23)cc1 | 58* | -28% | 100* | -1% | -24% | 0%
COc1ccccc1C(=O)COC(=O)c1ccccc1O | 31* | -1% | 95* | 1% | -11% | -4%
O=C(c1cc(C(F)(F)F)cc(C(F)(F)F)c1)N1CCC2(CCCN(Cc3ccccc3)C2)CC1 | . | . | . | 8% | . | -1%
Cc1ccc(-c2cn3cccc(C)c3n2)cc1 | 33* | 25µM* | 51* | -2% | -24% | 1%
CC(=O)Nc1nc(C)c(-c2csc(Nc3cccc([N+](=O)[O-])c3)n2)s1 | 0 | 9% | 2 | -14% | -2% | -6%
Cc1cc2sc3nc(=O)n(-c4ccccc4)c(=O)n3c2cc1C | 25* | -9% | 32* | -4% | -26% | -4%
O=C(CSc1nc2cc(Cl)ccc2s1)c1ccco1 | 20* | 4% | 56 | ? | -25% | -9%
Cc1cc(C)cc(NC(=O)CCc2c(C)nn(-c3ccc(N4CCOCC4)nn3)c2C)c1 | 26* | -4% | 35 | 7% | -5% | 3%
CC(=O)Nc1ccc(NC(=O)c2c(C)nn(Cc3ccccc3)c2Cl)cc1 | -3 | 3% | 5 | 1% | 0% | 2%
COc1cc(OC)cc(C(=O)Nc2ccc(S(=O)(=O)N3CCOCC3)cc2)c1 | -6 | 0% | -4 | 1% | 15% | 1%
Nc1nonc1-c1noc(COc2ccccc2Cl)n1 | 23* | -9% | 83* | 1% | -19% | 2%
COc1ccc(OC)c(NC(=O)Cn2c(C)nc3ccccc3c2=O)c1 | 32* | 1% | 82* | 0% | -8% | -5%
Cc1nc2cc(-c3ccc(F)cc3)[nH]n2c(=O)c1C | 32* | -9% | 84* | -11% | 7% | -2%
Nc1nc(-c2ccc(Cl)cc2)nn1C(=O)c1cccnc1 | 25* | 1% | 31* | -1% | 7% | 5%
Cc1cccc(Nc2nnc(SC3CCOC3=O)s2)c1C (configuration not stated) | 9 | 1% | 27 | 0% | -17% | -8%
Cc1onc(NC(=O)c2ccc(Cl)cc2Cl)c1Br | 42* | 15% | 72* | -1% | -5% | -2%
Nc1nnc(SCc2ccc(F)cc2)s1 | 11 | -3% | 16 | 2% | 7% | ?
SMILES | CHX counter | LmPK inh | Shiga inhibitor | Giardia FBPA inh | RE007 growth inh | TbPYK inhibitor
COc1ccccc1C(=O)NC(=O)COC(=O)Cn1cnc2c1c(=O)n(C)c(=O)n2C | . | . | . | . | -9% | -5%
CCOC(=O)C1=C(COC(=O)Cc2ccccc2[N+](=O)[O-])NC(=O)NC1C (configuration not stated) | . | . | . | . | -4% | -6%
O=C(O)c1ccc(/C=N/N2CCN(C3c4ccccc4-c4ccccc43)CC2)cc1 | -2 | 22µM* | 1 | -1% | 17% | -15%
O=[N+]([O-])c1ccc(C(O)CSC(=S)N2CCCCC2)cc1 (configuration not stated) | 46* | 4% | 83* | 2% | 4% | 0%
Cc1ccc(NC(=O)c2c(Cl)nc3ccccn23)cc1 | 37* | 0% | 114* | 3% | -10% | 5%
Cc1c(Cl)ccc2sc(NC(=O)c3ccco3)nc12 | 67* | -3% | 83* | 12% | -16% | 4%
CC(=O)c1cc2c(cc1NC(=O)CN(C)S(=O)(=O)c1cccs1)OCO2 | . | . | . | . | -12% | -18%
Cc1cc(Nc2ccccc2F)n2nc(Cc3ccc(Cl)cc3)nc2n1 | . | . | . | . | . | -8%
O=C(CC(=O)Nc1cccc(F)c1)Nc1cccc(F)c1 | -2 | -3% | 17 | 8% | 2% | 0%
O=C(Nc1ccc(Nc2ccccc2)cc1)c1ccco1 | 49* | 1% | 139* | -7% | ? | -18%
O=C(Nc1ccccc1)c1ccc(S(=O)(=O)NCc2ccco2)cc1 | -1 | 4% | -7 | 2% | 6% | 0%
CN1CCN(C(=O)c2cc3c(s2)-c2ccccc2S(=O)(=O)C3)CC1 | 7 | 0% | 11 | 0% | 5% | -2%
C(=N\Nc1nc(Nc2ccccc2)nc(Nc2ccccc2)n1)/c1ccncc1 | -2 | 2% | -9 | 1% | -3% | 2%
Oc1ccc2c3c1OC1C(O)C=CC4[C@@H](C2)NCC[C@]314 (some centres not stated) | . | . | . | . | . | -7%[157 µM]
Cc1ccccc1-n1c(SCC(=O)NC(N)=O)nc2sc(-c3ccccc3)cc2c1=O | 18* | 6% | 24 | 1% | 4% | 1%
COc1ccc(NC(=S)NC(=NS(=O)(=O)c2ccc(Cl)cc2)c2ccccc2)cc1 | . | . | . | . | -5% | 1%
O=[N+]([O-])c1cccn2cc(-c3ccc(Br)cc3)nc12 | 44* | 5% | 67* | 3% | -17% | 0%
O=C(O)c1cc(O)c2c(c1)[C@H]([C@H]1c3cc(C(=O)O)cc(O)c3C(=O)c3c(O[C@@H]4OC(CO)C(O)C(O)C4O)cccc31)c1cccc(O[C@@H]3OC(CO)C(O)C(O)C3O)c1C2=O (some centres not stated) | . | . | . | 18µM* | . | -9%
COC(=O)c1cc(S(=O)(=O)N(C)C2CCCCC2)c[nH]1 | -1 | 1% | -12 | -1% | 2% | 2%
Cc1ccc(-c2cc(C(=O)N3CCC(C)CC3)c3ccccc3n2)cc1 | 17* | 0% | 2 | . | 4% | -11%
CC(C)NC(=O)C(c1ccc(F)cc1)N(C(=O)CCC(=O)Nc1ccccn1)c1cccc(F)c1 (configuration not stated) | -8 | -9% | -1 | 1% | 5% | 4%
CCn1cc(C(=O)NC(=S)Nc2cccc(O)c2)cn1 | 28* | 0% | 58* | -12% | -14% | -5%
CN1CCC(N(C)c2ccc(C(N)=O)cc2[N+](=O)[O-])CC1 | -8 | 0% | -3 | 5% | -1% | -1%
Nc1ccc(S(=O)(=O)NCc2ccccn2)cc1 | -2 | -2% | 3 | -5% | 11% | -1%
COCCCNC1=C(Cl)C(=O)c2ccccc2C1=O | 33* | -11% | 49* | -12% | ? | -6%

Screening results (PubChem BioAssay)
